About 83,000 compounds went through this panel and 20% of them were active in at least one assay; those are over-represented in the sample as a whole.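 Results are percent growth after 48 hours of single-concentration exposure. 100 means growth as in untreated cells, lower positive values show inhibition; negative values down to -100 show cell death.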 A number with no mark means an inactive call. Active and inactive are the calls of the source. Rule for the calls: active = growth percent below 10; inactive = the rest.
Each compound was assayed on HL-60(TB) leukemia (assay: NCI-60 one-dose screen, 48 h (100 = growth as untreated, 0 = no growth, -100 = all killed)). Details: 10 µM unless noted.
`CC(C)CSc1ncnc2nc[nH]c12` showed a growth of 133%.
With `O=C(CCCCCCC(=O)Nc1ccccc1)NO` the growth was -0.31% (active).
In the case of `Cc1ccc(/C=C(\C#N)c2cc3ccccc3n2C)cc1`, the growth is reported as 4.45% (active).
In the case of `Nc1c2c(c(O)c3c1=C(CO)C=N3)=NCCS2=O` (configuration not stated), the growth is reported as -42.1% (active).
Work on `[O-][N+](=Nc1cccc(Cl)c1)c1cccc(Cl)c1` yielded a growth of 132%.
`COc1cc2c(c3c1c(=O)c1cccc(F)c1n3C)C=CC(C)(C)O2` showed a growth of 100%.
Work on `O=C(NOC1OC(CO)C(O)C(O)C1O)Nc1ccccc1` (configuration not stated) yielded a growth of 74.5%.
`CCCCCCNC(=O)Oc1ccc(/C(=C(/CC)Cc2ccccc2)c2ccc(OCCN3CCCCC3)cc2)cc1` gave a growth of 75.1%.
With `CCCCCCCC(=O)Nc1nc2[nH]c(CN3CCN(Cc4cccc(I)c4)CC3)c(CN3CCN(Cc4cccc(I)c4)CC3)c2c(=O)[nH]1` the growth was -49.3% (active).
Compound `COc1cc2ncnc(NC3CCC(O)CC3)c2cc1OC` (configuration not stated) has a growth of 97.7%.
With `Cc1ccc([N+](=O)[O-])c(C)n1` the growth was 115%.
With `CNc1nc2ncn(C)c2c(=O)[nH]1` the growth was 91.5%.
For `c1ccc(Cn2cc(-c3nc4ccccc4s3)c3cccnc32)cc1`, the growth was 115%.
With `Cc1cc(N2CCCC2)nc(NCc2cc(Nc3ccnc4cc(Cl)ccc34)ccc2F)n1` the growth was -61.1% (active).
`COc1cc(-c2cc(-c3nc4ccc(Cl)cc4[nH]3)[nH]n2)cc(OC)c1OC` gave a growth of 38.4%.
For `Cc1ccc(-c2nc([P+](c3ccccc3)(c3ccccc3)c3ccccc3)c(Nc3ccccc3)o2)cc1`, the growth was -48.4% (active).
Work on `N#Cc1c(NC(=O)c2ccco2)[n+]([O-])c2cc(Cl)c(Cl)cc2[n+]1[O-]` yielded a growth of 91.8%.
`Cc1ccc(-c2c3c(N)c4c(nc3nc3c2c(C)nn3-c2ccccc2)CCCC4)cc1` showed a growth of 98.5%.
`[2H]C1([2H])CCN(C(=O)C2CC2)c2cc(NS(=O)(=O)c3ccc(-c4cccc(C(N)=O)c4)cc3)ccc21` was tested, and the growth was -0.857% (active).
For `CCNC(=O)OCCc1c2ccccc2nc2ccccc12`, the growth was 95.1%.
`Cc1ccccc1COc1ccc(-c2ccnn2-c2ccc(Cl)cc2)cc1` showed a growth of 13.3%.
`O=C1C=C(Cl)C(=O)c2ccccc21` gave a growth of 57.3%.
For `CC1CCN(C(=O)OCc2nc3nc(Cl)nc(N4CCOCC4)c3[nH]2)CC1`, the growth was -43.5% (active).
Compound `COc1ccc(-c2nc(-c3cn(C)c4ncccc34)cs2)cc1` has a growth of 13% [100 µM].
With `COc1ccc(C(c2cc(OC)c(OC)c(OC)c2)N2CCCCC2)cc1` (configuration not stated) the growth was 4.36% (active).
With `CC(C)C1(C(C)C)NC(=O)NC1=O` the growth was 95.1%.
`CCCC/C=N/NC(=S)NCc1ccccc1` showed a growth of 105%.
For `C=C(C)[C@@H]1CC[C@]2(CN)CC[C@]3(C)[C@H](CC[C@@H]4[C@@](C)(CCCN)[C@H](C(=C)C)CC[C@]43C)[C@@H]12`, the growth was 53.3%.
`O=C1Nc2ccccc2/C1=C/c1cn(CC(O)Cn2cc(/C=C3\C(=O)Nc4ccccc43)c3ccccc32)c2ccccc12` (configuration not stated) was tested, and the growth was -10.2% (active).
With `C#Cc1cccc(Nc2nc(Cl)nc3cc(NC(=O)CCl)ccc23)c1` the growth was -45.8% (active).
`O=C(Cc1nc2ccc([N+](=O)[O-])cc2nc1CC(=O)c1cccnc1)c1cccnc1` gave a growth of 67.5%.
`COC(=O)[C@]12CC[C@@H](C)[C@H](C)[C@@H]1C1=CC[C@@H]3[C@@]4(C)C(C=O)=C[C@@](C)(COC(=O)c5ccco5)C4=CC[C@@]3(C)[C@]1(C)CC2` was tested, and the growth was -9.45% (active).
For `COC(=O)c1ccc2c(c1)c1c(C)c3cnccc3c(C)c1n2C`, the growth was -2.92% (active).
With `CC(C)(C)c1ccc(C(=O)N/N=C/c2ccc(O)cc2O)cc1` the growth was 5.19% (active).
With `COc1cc(N=Nc2ccc(O)c3ncccc23)c2ncccc2c1` the growth was -14.1% (active).
`C=CCn1c(C)nc2ccc(Nc3nc(Nc4ccc5nc(C)n(CC=C)c5c4)c4ccccc4n3)cc21` was tested, and the growth was -63.2% (active).
With `CCC(C)C1NC(=O)C(CC(C)C)NC(=O)C(C)NC(=O)C(C(C)C)NC(=O)C(CCCCN)NC(=O)C(CC(C)C)NC(=O)C(C(C)C)NC(=O)[C@H](C)NC(=O)C(C(C)CC)NC(=O)C(CCCN=C(N)N)NC(=O)C(CCCCN)NC(=O)C(CCCN=C(N)N)NC(=O)C(CCCCN)NC(=O)C([C@H](C)CC)NC(=O)C(CCCCN)NC1=O` (some centres not stated) the growth was -39.5% (active).

— PubChem BioAssay (NCI)
